Assay results taken from ChEMBL document CHEMBL4513216, “Probing the Open Global Health Chemical Diversity Library for Multistage-Active Starting Points for Next-Generation Antimalarials” (ACS Infect Dis, 2020).
Among all 69,000 compounds or so, about 8,600 (12%) showed an effect of 50% or more. This is one part of a sample in which strong results are shown more often than they occur.

system: Plasmodium berghei; experiment: Screen against P. berghei liver stage (PbLuc), transformed with Luciferase, at 10uM; format: functional, HepG2; details: tested at 10 uM

SMILES	INHIBITION [%]
COc1ccccc1OCCN(C)Cc1c(C2CC2)[nH]c2ncccc12	10.7
Nc1nccc(N2CCC(Cc3ccccc3Cl)(C(=O)O)CC2)n1	23.5
O=c1[nH][nH]c2cn(-c3ccccc3)c(=O)n12	63.7
CS(=O)(=O)CCCN(CCCO)C1CCc2ccccc21 (centres undefined)	21.7
CC(CNC(=O)N1CCS(=O)(=O)CC1)Cc1cccs1 (centres undefined)	16.1
CCN(CC)c1ccc(CNC(=O)c2cccc(C)n2)cn1	16.2
COc1ccc(CC(=O)N2CCCC(c3cc(C)[nH]n3)C2)cc1 (centres undefined)	28.62
CCc1nnc(CN2CCC3(CC2)Nc2ccccc2NC3=O)o1	18.2
Cc1n[nH]c(C)c1-c1c(C#N)c(N)nc2c1CCc1[nH]ccc1-2	39.7
CCS(=O)(=O)N1CC[C@@H]2[C@H](CC1)N(Cc1cccc(C)n1)CCS2(=O)=O	49.7
COCC(=O)Nc1ccc(-c2noc([C@@H]3CCCN3C(C)C)n2)cn1	35.8
COCC1CN(c2ncccn2)Cc2cnn(CC3CC3)c21 (centres undefined)	84.2
CN(C)Cc1noc2c1CN(C(=O)c1ccncc1)CC2	39.4
CC(C)(C)c1ccc(C(=O)NCCCNC(=O)c2cnccn2)cc1	-23.45
Cn1c(Cn2ncc(N3CCCCC3)cc2=O)nc2ccccc21	40.3
O=C(O)c1cc2c(nc1-c1ccsc1)CCN(C(=O)C1CC1)CC2	40.8
Cc1cnc(C(=O)N2CCC3(CCN(Cc4ccccn4)C3=O)C2)cn1 (centres undefined)	-39.2
CNC(=O)NCC(=O)N(C)C(c1ccc(Cl)cc1)c1cccnc1 (centres undefined)	35.1
CN(Cc1cc(C(C)(C)C)n[nH]1)C(=O)CCC(=O)NC1CCCC1	32.1
Cn1cc(CN2CCC(c3ccncc3)CC2)cn1	23.35
Cn1cc(I)c(C(=O)NC2CCCC2)n1	-13.2
O=C(CCC(=O)N1CCC(Oc2ncccc2Br)CC1)c1ccccc1	45
Cc1ccc(CN2C[C@@H]3C[C@H](C(=O)NCc4cccnc4)[C@H](C2)O3)o1	39.3
CS(=O)(=O)NCCC(=O)NCc1cccnc1-n1cnc2ccccc21	41.2
CCC1CN(CC(=O)NCCN(CC)CC)c2ccccc2S1 (centres undefined)	19.4
COCCC1CCN([C@@H]2c3ccccc3C3(CCNCC3)[C@H]2O)CC1	11.6
CCc1ncnc2c1CCN(C(=O)c1ccncc1F)CC2	-49.3

SMILES	INHIBITION [%]
O=C1CC2(CCN(C(=O)C3CCCCC3)C2)Nc2ccccc2N1 (centres undefined)	28.4
CCN(CC1CCOC1)C(=O)c1ccn(-c2cc(C)ccc2OC)n1 (centres undefined)	30.5
Cc1ncsc1-c1nnc(C2CCN(Cc3ccccc3Cl)CC2)o1	29.3
CCOc1cc(C(=O)N2CCN(C)CC2)cc2occc12	44.1
CNC(=O)c1cccnc1N1CCC(OCc2ccccc2)CC1	6.11
COc1ccc(CN2CCCn3cnc(COCC4CC4)c3C2)cc1	42.6
COc1cc(-c2cc(NC3CCCC3)nc3[nH]ccc23)nc(N)n1	42.1
COc1ccccc1C1(CNc2nnc(C)c(C)c2C#N)CCOCC1	-10.2
CN(C)Cc1ccc(C(=O)N2CCCC(COc3ccc(F)cc3)C2)o1 (centres undefined)	63
CCn1ccc(-c2nnc(SCC(=O)Nc3ccc(C)cc3)n2CC)n1	7.38
O=C(Nc1nc2c(s1)CN(S(=O)(=O)C1CC1)CC2)c1ccccn1	39.3
CCn1c(NCC2CCCO2)nc2c(C)nn(C)c2c1=O (centres undefined)	25.8
O=C1CC(NCc2cnc(-c3cccs3)nc2)CN1c1ccccc1 (centres undefined)	8.92
Cc1cccc(C)c1OCCC(=O)N1CCC(c2nncn2C)CC1	55.9
CC(C)N(C)Cc1cc(=O)n2c(n1)CN(C(=O)c1ccc[nH]1)CCC2	26.7
Cn1ccc(C(=O)N2CCN(Cc3ccccc3F)CC2)cc1=O	-57
CCOCCC(=O)Nc1ccnn1-c1ccc(Cl)cc1	12.9
CC(Cn1ccnc1)NC(=O)Cc1ccc2c(c1)OCCO2 (centres undefined)	-21.8
Cc1ccc(CCC(=O)N2CCOCC2)cc1Cl	-18
CC(C)C(=O)Nc1ncn(Cc2cccc(Br)c2)n1	53.3
c1cnc(N2CCC(c3nccn3CC3CC3)CC2)nc1	36.5
CCn1cc(C(=O)NCCN2CCCc3ccccc32)c(C)n1	12.9
CCC(=O)c1cccc(S(=O)(=O)NC(C)C#N)c1 (centres undefined)	54.4
CN(C)C(=O)CN1CCCC2(CCN(c3ccsc3)C2=O)C1 (centres undefined)	40.4
Cc1ccnn1CC(=O)Nc1cc(-c2ccncc2)[nH]n1	63.4
CC1CS(=O)(=O)CCN1CCCc1ccc(C(F)(F)F)cc1 (centres undefined)	10.1
O=C(NCc1ccccc1)c1nc2c(o1)CN(C(=O)c1cccnc1)C2	53.2
